# Only some compounds are listed: those with a hit (about 4.3% of all), similar ones and a draw of the others.
# HIF-2a block – HIF-2a inhibition; 786-0 RCC cells HIF-2a reporter, luciferase luminescence, overnight; inhibition, % at 18.8 µM; 360,000 compounds, 0.72% hits; AID 624352;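 active = inhibition of the luminescence signal of 40% or more relative to plate controls, in a single-dose primary screen at 18.75 µM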
# CHOP inh – inhibitors of CHOP induction in ER stress response. AID 2732. CHO-K1 CHOP-promoter luciferase, tunicamycin-induced, 15-18 h. inhibition, % at 10 µM. 220,000 compounds, 3.8% hits;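 active = compounds that reduced the stress-induced luciferase reporter signal by more than about 70% of percent inhibition, limit read from the data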;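 also: 0% = tunicamycin plus vehicle and 100% = wells without tunicamycin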
# Peg3 prom inh – reduces Peg3 promoter-driven luciferase expression in HeLa; HeLa PEG-Prom luciferase reporter, luminescence, overnight; inhibition, % at 20 µM; 360,000 compounds, 1.7% hits;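 active = inhibition of at least 50% at 20 µM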
# KKLEB tox – reduces viability of KKLEB cystic fibrosis airway cells; KKLEB CF airway cells viability, ATPlite luminescence, overnight; hits give low values; cells stimulated with P. aeruginosa culture filtrate; activity change (cytotoxicity), % at 5 µM; 360,000 compounds, 0.36% hits;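 active = corrected activity change at or below -50% at 5 µM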
# MITF TRPM1 inh – MITF TRPM1 promoter inhibition in SK-MEL-5 cells. SK-MEL-5 TRPM1 promoter luciferase, 24 h. inhibition, % at 12.5 µM. 330,000 compounds, 0.83% hits. AID 488899;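 active = mean inhibition across replicates of 60% or more, whatever share of single replicates reaches that level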
# CF NFkB inh – cystic fibrosis NF-kB activation inhibition; 360,000 compounds, 0.86% hits; KKLEB NF-kB-GFP reporter, PAF-induced, GFP fluorescence overnight; AID 588850; inhibition, % at 5 µM;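 active = at least 50% inhibition at 5 µM, scaled per plate between neutral and stimulator controls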;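 also: PAF is a Pseudomonas aeruginosa culture filtrate used as stimulus; plate controls were PAF-stimulated DMSO wells for no effect and unstimulated DMSO wells for full effect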
# * marks the source's active call; other numbers are inactive results; / = no result shown.
SMILES,HIF-2a block,CHOP inh,Peg3 prom inh,KKLEB tox,MITF TRPM1 inh,CF NFkB inh
CC(C)(O)C(=O)Nc1ccc([N+](=O)[O-])c(C(F)(F)F)c1,0,/,-8,8,0,7
O=C(Cc1ccccc1)Oc1cccc(-n2cnnn2)c1,8,-6,-1,-6,-1,16
COC(=O)c1ccc(NC(=O)CSc2nc3ccc(N4C(=O)C5C6C=CC(C6)C5C4=O)cc3s2)cc1 (stereo unspecified),-93,3,105*,-1,62*,-7
O=c1[nH]c2ccccc2n1C1CCN(C(c2ccccc2OC(F)(F)F)c2nnnn2Cc2ccccc2)CC1 (stereo unspecified),-51,/,92*,-54*,/,82*
Cc1cccc(-c2nc3ccc(C(=O)N4CCC5(CC4)OCCO5)cc3nc2-c2cccc(C)c2)c1,9,/,56*,-6,-8,18
Cc1ccc(OCCOc2cccc(C=C3C(=O)NC(=O)NC3=O)c2)c(C)c1,55*,/,-58,2,-6,-7
Cc1ccc2c(C)c3ccc4ccccc4c3c[n+]2c1,0,/,55*,6,68*,-126
COC(=O)[C@@H]1N=C(c2ccc(OC)cc2)O[C@]12C(=O)N(Cc1ccccc1)c1ccccc12,-2,/,/,/,/,/
O=c1[nH]c2ccccc2n1C1CCN(C(c2cccs2)c2nnnn2Cc2ccccc2)CC1 (stereo unspecified),0,/,78*,-79*,/,86*
Nc1c(C(=O)NC2CCCC2)c2nc3ccccc3nc2n1CC1CCCO1 (stereo unspecified),11,76*,28,-9,-2,22
COc1ccc(-n2c(/C=C/c3ccc(O)c(O)c3)nc3ccccc3c2=O)cc1,18,/,55*,-11,9,-30
O=C1NC(=O)C(=Cc2cccc(OCCOc3ccccc3)c2)C(=O)N1,-56,/,-135,-6,-27,-4
CSCCC(c1nnnn1Cc1ccccc1)N1CCC(n2c(=O)[nH]c3ccccc32)CC1 (stereo unspecified),-17,/,65*,-104*,/,87*
Cc1ccc(OCC(=O)N2CCN(C3CCC(c4ccccc4)CC3)CC2)cc1 (stereo unspecified),7,93*,-3,9,5,17
O=c1[nH]c2ccccc2n1C1CCN(C(c2nnnn2Cc2ccccc2)C2CC2)CC1 (stereo unspecified),-25,/,76*,-79*,/,86*
O=C1NC(=O)N(CCc2ccc(F)cc2)C(=O)/C1=C\C=C\c1ccccc1,11,73*,34,-48,90*,89*
N#CC(C#N)=C(C#N)c1ccc(Nc2ccccc2)cc1,11,/,32,-14,0,53*
COc1cc(C2c3cc4c(cc3CC3COC(=O)C32)OCO4)cc(OC)c1OC (stereo unspecified),7,/,-14,-23,/,41
Nc1ncnc2c1ncn2[C@@H]1O[C@H](COP(=O)(O)CP(=O)(O)O)[C@@H](O)[C@H]1O,-27,/,-11,-3,2,-4
CN1C(=O)/C(=C/c2ccc(Cl)s2)C(=O)NC1=S,20,/,55*,-11,-1,66*
COc1ccc(C(c2nnnn2Cc2ccccc2)N2CCC(n3c(=O)[nH]c4ccccc43)CC2)cc1 (stereo unspecified),-25,/,74*,-96*,/,85*
CC(=O)N1CN2CN(C1)CN(C(C)=O)C2,26,-22,1,7,-5,-10
CC(=O)OCC1=C(C(=O)[O-])N2C(=O)[C@@H](NC(=O)CCC[C@@H](N)C(=O)[O-])[C@H]2SC1.[Zn+2],/,-15,/,/,/,/
CC1=Nc2ccccc2/C1=C/c1c(O)[nH]c(=O)[nH]c1=O,25,/,10,-6,17,-4
C=CCN1C(=O)NC(=O)/C(=C/C=C/c2ccccc2)C1=O,16,15,24,0,94*,-14
SMILES,HIF-2a block,CHOP inh,Peg3 prom inh,KKLEB tox,MITF TRPM1 inh,CF NFkB inh
C[C@@H]1CC2C3CC=C4C[C@@H](O)CC[C@]4(C)C3CC[C@]2(C)[C@H]1O (stereo partly specified),-6,/,26,-12,-3,23
Cc1ccsc1/C=C1\C(=O)NC(=S)N(C)C1=O,26,/,90*,6,70*,31
Cc1cccc(C)c1-n1nnnc1C(C1CC1)N1CCC(n2c(=O)[nH]c3ccccc32)CC1 (stereo unspecified),-7,/,51*,11,/,-34
COc1ccc2nc3oc(C(=O)N4CCC5(CC4)OCCO5)cc3cc2c1,-55,19,6,10,4,8
O=c1[nH]c2ccccc2n1C1CCN(C(CCc2ccccc2)c2nnnn2C2CCCCC2)CC1 (stereo unspecified),-84,/,98*,-69*,/,86*
O=C1NC(=O)C(CCc2ccncc2)(Cc2cccc(Cl)c2Cl)C(=O)N1c1ccc(Br)cc1 (stereo unspecified),24,34,57*,-22,12,28
CC1(C(=O)O)C2CCC(O2)C1(C)C(=O)O (stereo unspecified),/,-4,/,/,/,/
CNc1ccc2nc3ccccc3[n+](C)c2c1,-11,/,39,5,72*,-61
NCC(CP(=O)(O)O)c1ccc(Cl)cc1 (stereo unspecified),/,-6,/,/,/,/
COC(=O)C1=C(c2ccc(S(C)(=O)=O)cc2)C[C@@H]2CC[C@H]1N2C(=O)NCc1ccco1,-13,/,-19,-8,4,-28
CC12CC[C@H]3[C@@H](CCC4(O)C[C@H](O)CCC34/C=N/NC(=O)c3ccccc3[N+](=O)[O-])C1(O)CCC2C1=CC(=O)OC1 (stereo partly specified),22,/,67*,11,7,4
CCCCCCC(C)(C)c1ccc([C@@H]2C[C@H](O)CC[C@H]2CCCO)c(O)c1,15,-25,83*,-10,9,-5
Cc1cccc(OP(N)(=O)Oc2cccc(C)c2)c1,8,21,7,0,-6,-7
CC1Oc2cc3c(-c4c(O)cc(O)c5c(O)c6c(cc45)OC(C)C(C)C6=O)c(O)cc(O)c3c(O)c2C(=O)C1C (stereo unspecified),-8,102*,70*,-56*,82*,67*
C=CCn1cc(C=C2C(=O)NC(=O)NC2=O)c2ccccc21,19,/,8,-14,9,26
CCc1ccccc1NC(=O)CNCc1ccccc1,0,0,11,8,1,2
CCN1CCN(CC(c2ccccc2)c2ccccc2)CC1,11,/,16,19,-3,-17
C=Cn1ccnc1P(=S)(c1nccn1C=C)C1CCCCC1,11,-17,2,-11,0,-3
CCCCn1c(O)c(C(C)=Nc2ccc(OCC)cc2)c(=O)[nH]c1=O,7,95*,16,5,2,-4

# Screening results: PubChem BioAssay, several laboratories
